Values joined by “and” are separate entries in the source; they are usually repeats but may differ in a detail not shown here. Equal values may be shown once. About 1,500 (0.58%) of roughly 260,000 compounds were called active. Inconclusive results (about 5%) are left out.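 The calls were made as follows: active = inhibition above a set limit at one or more doses, reproduced on every date tested; inconclusive = results disagree between test dates, or hit never tested in dose response; inactive = the rest.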 A selection follows. Entries with a potency or affinity are not part of this list.
biological target: Virion infectivity factor (Human immunodeficiency virus type 1 group M subtype B (isolate BH10)) + Virion infectivity factor (Human immunodeficiency virus type 1 group M subtype B (isolate BRU/LAI)) + Virion infectivity factor (Human immunodeficiency virus type 1 group M subtype B (isolate PCV12)) + Virion infectivity factor (Human immunodeficiency virus type 1 group M subtype B (isolate HXB2)) + DNA dC->dU-editing enzyme APOBEC-3G (Homo sapiens) (UniProt P69720+P69721+P69722+P69723+Q9HC16); test: HIV-1 Vif–A3G interaction blockers – biochemical, TR-FRET, GST-Vif 1-94, biotin-A3G peptide, dose response retest, primary screen (AID 1117319); conditions: TR-FRET GST-Vif / biotin-A3G peptide binding; active compounds read high;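 also: Vif residues 1-94 fused to GST binding biotinylated APOBEC3G peptide 110-148; 0% = full assay without inhibitor and 100% = GST in place of GST-Vif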

inhibition, inactive:
CSCCC(NC(=O)c1ccccc1Cl)C(=O)N1CCN(c2ccccn2)CC1 (centres undefined) -6.33%
COc1ccc(-c2noc(CCC(=O)N3CCN(c4cccc(C(F)(F)F)c4)CC3)n2)cc1 22.9% and -0.11%
CC(C)N(Cc1ccccc1)C(=O)COC(=O)C1CCN(c2ccc(C(F)(F)F)cn2)CC1 -3.12%
Oc1ccc2ccccc2c1Br 0.97%
O=C1C(=O)c2c(ccc3ccccc23)-c2ccccc21 -6.35%
CCCCCCCCC#Cc1nc(C)ccc1OC -3.1%
CCOC(=O)N1C2=NC(C(=O)OC)=C(C(=O)OC)[C@@H]3Nc4ccccc4[C@]23C[C@H]1C(=O)OC 4.32%
C[C@H]1CN([C@@H](C)CO)C(=O)CCCn2nncc2CO[C@@H]1CN(C)C(=O)NC1CCCCC1 1.5%
O=C(O)c1ccccc1C(=O)Nc1ccc(-n2nccc2C(F)(F)F)cc1 -1.72%
O=C(CNc1ccc(F)cc1)N/N=C1\CCCc2ccccc21 -0.54%
COC(=O)CSc1nc(N)nc(C)c1Cl -8.89%
CC1=C(C(=O)N2CCOCC2)C(c2ccc(O)cc2)NC(=S)N1 (centres undefined) 17.4%
c1ccc2c3c(cc(N4CCOCC4)c2c1)OC1(N2CCOCC2)CCCCC1O3 (centres undefined) -2.4%
COc1cc(OC)cc(C(=O)N[C@H](C(=O)Nc2cc(C)cc(C)c2)C(C)C)c1 -1.59%
COc1ccc(OC)c2[nH]c(=O)c(CCNC(=O)C(=O)c3c(C)[nH]c4ccccc34)cc12 2.37%
CC[n+]1cccc(-c2nc3ccccc3s2)c1 5.45%
COC(=O)CSc1nnc(CNC(=O)c2cccc(C)c2)n1-c1ccccc1OC 6.5%
CCOC(=O)CSc1nnc(CNC(=O)Cc2ccccc2)n1-c1ccccc1OC -6.46%
Cc1ccc(CNC(=O)C2CC2c2ccccc2)cc1 (centres undefined) -6.49%
CN(CC(=O)Nc1c(Cl)cccc1Cl)C(=O)Cc1ccsc1 -2.32%
Cc1cc(NC(=O)C2CC(c3ccc(F)cc3)=NO2)no1 (centres undefined) 0.56%
CCc1cc2cccc(C)c2nc1SCC(=O)Nc1nonc1C 32.8%
COc1cc(S(=O)(=O)N(Cc2ccccn2)Cc2ccco2)ccc1-n1cnnn1 -2.53%
COc1ccccc1CN(Cc1ccco1)S(=O)(=O)c1ccc(-n2cnnn2)c(OC)c1 0.86%
CN[C@H]1C[C@H]2c3[nH]c4ccccc4c3CCN2C(=O)[C@H]1[C@H](C)O -5.11%
N#Cc1cc(N2CCCCC2)c([N+](=O)[O-])cc1C#N -2.18%
O=[N+]([O-])c1cc(F)c(N2CCCCC2)cc1N1CCOCC1 8.86%
CCN(c1ccccc1)S(=O)(=O)c1ccc(Oc2ccccc2)c(N)c1 2.08%
COc1ccc(C2=NOC(C(=O)NCc3cccs3)C2)cc1 (centres undefined) -3.82%
COc1cccc(C2=NOC(C(=O)NCc3cccs3)C2)c1 (centres undefined) -3.08%
COc1cc(-n2c(C)nc3ncn(-c4ccccc4)c3c2=O)cc(OC)c1OC 2.62%
CC(=O)Nc1ccc(OCC(O)Cn2cccn2)cc1 (centres undefined) -6.52%
CCCN(CC(=O)Nc1ccccc1C)C(=O)C1CCN(C(=O)Nc2ccccc2)CC1 -0.04%
O=C(Oc1ccccc1)c1cccc(N2C(=O)CCC2=O)c1 -0.79%
N#Cc1c(Nc2cccc(F)c2)sc2c(O)cc(=O)[nH]c12 -5.54%
O=C(CCc1ccc(S(=O)(=O)NCCc2ccccc2)cc1)NCc1ccc2c(c1)OCO2 -2.37%
CS(=O)(=O)N(CCc1ccccc1)CC(=O)Nc1ccc2c(c1)OCO2 13.8%
CCCNS(=O)(=O)c1ccc(CCC(=O)Nc2ccc3c(c2)OCO3)cc1 2.82%
CS(=O)(=O)N(CC(=O)Nc1ccc2c(c1)OCCO2)Cc1ccccc1 24.5%
CC1(C)Cc2c(sc3nc(SCC(=O)N4CCOCC4)nc(N)c23)CO1 3.98%
CSc1nc(C)cc(OCC(=O)n2nc(C)cc2C)n1 1.86%
CC(=O)Nc1sc2c(c1C(c1ccccc1)N1CCOCC1)CCCC2 (centres undefined) 5.78%
CCOC(=O)c1ccc(NC(=O)C(=O)NCc2ccncc2)cc1 27%
CC(=O)OCCNc1cc(N2CCN(C)CC2)c2noc3c2c1C(=O)c1ccccc1-3 3.2%
O=[N+]([O-])c1c(NCCO)cc(N2CCC3(CC2)OCCO3)c2nonc12 -8.02%
CCOC(=O)c1coc(C(=O)OCC)c1C(=O)OCC -10.9%
COc1ccc(-c2csc(NC3=NCCCCC3)n2)cc1 -3.94%
O=C1NC(=S)N/C1=C/c1cc([N+](=O)[O-])ccc1O 0.15%
O=C1NC(=S)N/C1=C\c1cccc([N+](=O)[O-])c1 0.47%
O=C(/C=C\Nc1ccc2c(c1)OCO2)c1ccccn1 -6.96%
O=C(/C=C\Nc1ccccn1)c1ccccc1 1.92%
O=C(NCc1cccnc1)c1cc2nc(-c3cccs3)cc(C(F)(F)Cl)n2n1 -9.65%
CCCn1c(CNc2ccc(Br)cc2)nc2ccccc21 -3.54%
CCOc1ccc(NCc2nc3ccccc3n2CCOc2ccccc2)cc1 11.4%
Cn1c(CNc2ccccc2O)nc2ccccc21 17.5%
COc1ccc(NCc2nc3ccccc3n2CCOc2ccc(C)cc2)cc1 8.44%
CCOC(=O)n1c(=O)oc2cc(S(=O)(=O)N3CCOCC3)ccc21 9.96%
COc1ccc(Cc2nnc(SCC(=O)NCc3ccco3)o2)cc1 3.47%
COc1ccc(-c2nnc(-c3cccs3)o2)cc1OC 25.2%
COc1cc(-c2nnc(-c3cccs3)o2)cc(OC)c1OC 2.65%
Cc1ccc(C(=O)N[C@H](C(=O)OCC(=O)c2ccc[nH]2)C(C)C)cc1 -7.75%
O=C1NC(=S)NC1=Cc1ccc(O)cc1 4.35%
O=C1NC(=S)NC1=Cc1ccccc1O -3.79%
O=C1C(=Cc2ccco2)C(=O)c2ccccc21 -3.58%
Cc1ccc2c(c1)/C(=C/c1ccco1)C(=O)N2 6.3%
Cc1ccc(/C(O)=C2/C(=O)C(=O)N(c3ccccn3)C2c2cccc([N+](=O)[O-])c2)cc1 (centres undefined) 1.22%
O=C(Nn1cnnc1)c1ccc(Cl)c([N+](=O)[O-])c1 -7.17%
CCN(CC)C(=O)[C@H]1C[C@H](CC(=O)NCc2ccco2)C(=O)N2CCc3c([nH]c4cc(-c5ccco5)ccc34)[C@]12C -1.87%
O=C(O)CCCNC(=O)c1cncc(Br)c1 -4.15%
COc1cc(-c2nnc3n2CCCCC3)cc(OC)c1OC -1.21%
Cc1ccc(NC(=O)C(NC2CCCC2)c2ccccc2)cc1Cl (centres undefined) 21.3%
O=C1NN(c2ccccc2)C(=O)/C1=C/c1ccc(Sc2ccc(Cl)cc2)o1 -5.35%
N#C/C(=C\c1ccc(Sc2nc3ccccc3[nH]2)o1)c1ccccc1 4.57%
C=CCN1C(=O)S/C(=C/c2ccc(Sc3nc4ccccc4[nH]3)o2)C1=O -2.89%
N#C/C(=C/c1ccc(Sc2nc3ccccc3[nH]2)o1)c1cccc(F)c1 25.4%
CC(C)N=C1NN=C(c2cccs2)C(CC(=O)O)S1 (centres undefined) 1.51%
CCOc1ncccc1C(=O)OCC(=O)Nc1c(C)cc(C)cc1C 2.59%
Nc1c(C(=O)Nc2ccccc2)sc2nc3c(c(-c4ccco4)c12)CCC3 13.2%
Nc1c(C(=O)Nc2ccccc2)sc2nc3c(c(-c4ccco4)c12)CCCC3 -0.46%
COc1cc(/C=C2\CC/C(=C\c3cc(OC)c(OC)c(OC)c3)C2=O)cc(OC)c1OC 2.04%
COc1cc(/C=C2\CCC/C(=C\c3ccc(O)c(OC)c3)C2=O)ccc1O 3.35%
COc1ccc(/C=C2\CC/C(=C\c3ccc(OC)c(OC)c3)C2=O)cc1OC -3.91%
COc1cc(/C=C2/CC/C(=C/c3ccc(O)c(OC)c3)C2=O)ccc1O 32.3%
Cc1cc(C)cc(OCc2ccc(C(=O)O)o2)c1 9.08%
FC(F)(F)c1ccc(N=Cc2sc(N3CCOCC3)nc2-c2ccccc2)cc1 12.3%
COc1ccc(NC(=O)CN(C)C(=O)c2sc3ccccc3c2Cl)cc1 1.23%
CS(=O)(=O)N(Cc1ccccc1)c1ccc(C(=O)NCc2ccccc2)cc1 25%
C/C(=N\Nc1ccc(S(N)(=O)=O)cc1[N+](=O)[O-])c1ccco1 -3.09%
O=C1OC(c2ccc(Cl)cc2)=C/C1=C/c1cccnc1 1.36%
COC(=O)C1=C(C)NC(C)=C(C(=O)OC)C1c1ccc(NC(C)=O)cc1 -1.45%
O=C(Nc1ccc(Cl)c(Cl)c1)c1ccc(Cl)c(Cl)c1 22.2%
Cc1ccc(NC(=O)c2ccc(Cl)nc2)cc1 16.1%
Cc1ccnc(NC(=O)c2cccc(S(=O)(=O)NCc3ccccc3)c2)c1 -2.28%
COc1cccc(-n2nnc3c(=O)n(Cc4ccc(Br)cc4)cnc32)c1 -0.95%

Reference: PubChem BioAssay AID1117319 (Southern Research Institute, 2015)
